# Only some compounds are listed: those with a hit (about 7.3% of all), similar ones and a draw of the others.
# ELG1 genotoxic – induces genotoxicity in HEK293T cells with luciferase-tagged ELG1; HEK293T ELG1-luciferase reporter, luminescence, 16 h; Potency, µM (highest dose often 46 µM), for inactives: at the highest dose activity change, positive = activation, hits mostly activators; actives 1.3% (n = 330,000); AID 504466; also: % of control where 0% means no effect; nearly all actives have a fitted effect of over 60% in size
#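 Screening used a luciferase reporter fused to human ELG1 in HEK293T cells. Luminescence was read on a CCD plate imager after 16 hr exposure and 30 min ONE-Glo incubation.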
# NPC1 promoter act – activators of NPC1 promoter. AID 485313. actives 2.4% (n = 320,000). Huh7 NPC1 promoter luciferase reporter, 24 h. Potency, µM (doses to about 9.22 µM), for inactives: top-dose activation, hits mostly activators; also: % of control where 0% means no effect; nearly all actives have a fitted effect of over 60% in size
#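 Luciferase expression driven by the NPC1 promoter was measured in stably transfected Huh7 cells after a 24 h compound incubation, using a luciferase reagent and a luminescence read.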
# FLuc modulator – counter-screen for miR-21 project: firefly luciferase inhibitors or activators; P08659; purified FLuc, Km substrates, luminescence inhibition; Potency, µM (series often up to 57.5 µM), inactives show at the top dose activity change, negative = inhibition, actives largely listed as inhibitors; actives 6.9% (n = 360,000); AID 588342;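 also: plate controls were vehicle for no effect and reference inhibitor for full effect; nearly all actives have a fitted effect of over 55% in size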
# Target sequence (P08659 whole entry, looked up): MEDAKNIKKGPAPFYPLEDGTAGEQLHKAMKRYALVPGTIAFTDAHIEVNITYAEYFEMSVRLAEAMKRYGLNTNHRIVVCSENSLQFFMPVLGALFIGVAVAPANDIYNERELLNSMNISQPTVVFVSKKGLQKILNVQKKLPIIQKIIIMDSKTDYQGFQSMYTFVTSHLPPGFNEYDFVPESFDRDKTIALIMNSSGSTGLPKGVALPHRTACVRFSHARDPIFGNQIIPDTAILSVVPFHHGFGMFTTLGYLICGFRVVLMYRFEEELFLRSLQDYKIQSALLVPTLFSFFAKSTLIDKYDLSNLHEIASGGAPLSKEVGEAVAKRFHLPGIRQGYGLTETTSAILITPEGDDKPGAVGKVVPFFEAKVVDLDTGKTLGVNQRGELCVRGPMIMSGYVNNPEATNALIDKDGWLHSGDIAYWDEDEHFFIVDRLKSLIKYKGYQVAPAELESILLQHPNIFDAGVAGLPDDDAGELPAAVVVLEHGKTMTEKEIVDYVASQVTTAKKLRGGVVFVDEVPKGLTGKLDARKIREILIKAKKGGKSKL
#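 Purified P. pyralis luciferase (10nM final) with 10uM D-luciferin and 10uM ATP (Km levels) in 50mM Tris acetate pH 7.5, 10mM Mg acetate, 0.01% Tween-20, 0.05% BSA; qHTS 6-point titration, ~60 µM downward; luminescence read.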
# Rab9 promoter act – activates the Rab9 promoter | AID 485297 | actives 2.8% (n = 320,000) | Huh7 Rab9 promoter-luciferase reporter, luminescence, 24 h | Potency, µM (doses to about 9.22 µM), for the others: at the highest dose activation, negative = inhibition, hits mostly activators; also: % of control where 0% means no effect; nearly all actives have a fitted effect of over 60% in size
#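 Using Huh7 cells stably transfected with Rab9 promoter–luciferase, compounds were incubated 24 h at 37 °C, 5% CO2; luciferase luminescence was read 10 min after reagent addition.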
# SMN2 splice up – enhancers of SMN2 splice variant expression | HEK293 SMN2-luciferase splicing reporter, luminescence, 30-36 h | Potency, µM (titrated, usually from 46.1 µM), for inactives: at the top dose activity change, positive = activation, usual class: activators | actives 2.8% (n = 210,000) | AID 1458; also: % of control where 0% means no effect; nearly all actives have a fitted effect of over 55% in size
#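 HEK293 cells carry an SMN2 […]–luciferase reporter in which exon 7 inclusion puts luciferase in frame. Cells were plated 10-12 h before compound addition, then incubated 30-36 h at 37C. ONE-Glo luminescence was read; sodium butyrate at 4.5 mM final served as control.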
# p53 reactivator – mutant p53 re-activation in reporter cells; H1299 p53-A138V BP100-luciferase reporter, luminescence, 24 h; Potency, µM (series often up to 92.2 µM), for inactives: at the highest dose activity change, positive = activation, actives largely listed as activators; actives 0.063% (n = 320,000); also: % of control where 0% means no effect; nearly all actives have a fitted effect of over 45% in size
#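 p53-null H1299 cells stably carrying temperature-sensitive p53-A138V and a BP100-luciferase reporter were pinned with compounds (4-point, 1:5 series) and held 24 hrs at 37 deg C. Luminescence was read 10 min after detection reagent.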
# An asterisk follows results filed as active; ? = inconclusive; . = no result shown; [ ] = another dose, or the depositor's remark. Calls follow the shape of the dose curve; as a rule, active = well fitted curve in the direction sought with a large enough effect; inconclusive = small, poorly fitted or top-dose-only effect, or another doubt; inactive = no such curve, though single readings can be large; an effect the other way counts as inactive or inconclusive. Potency is read from the fitted curve at half-maximal effect.
SMILES,ELG1 genotoxic,NPC1 promoter act,FLuc modulator,Rab9 promoter act,SMN2 splice up,p53 reactivator
Cn1c(=O)c(/C=C/c2ccc(F)cc2)nc2ccccc21,8%,-30%,6.7µM*,-30%,.,8%
Cc1ccc(-c2nn3c(C)nnc3c3ccccc23)cc1S(=O)(=O)NCc1ccco1,?,0%,17%,14%,13µM*,-5%
CC(C(=O)NC1C=CS(=O)(=O)C1)N1C(=O)/C(=C/c2cccc(Cl)c2)SC1=S (stereo not drawn),3%,-1%,15µM*,0%,.,15%
CC(=O)c1ccc(NC2=C(N3CCOCC3)C(=O)c3ccccc3C2=O)cc1,-3%,-17%,?,-1%,-30%,2%
CCc1nnc(NC(=O)c2csc3c2CCC(C)C3)s1 (stereo not drawn),?,?,-8%,2µM*,?,3%
COc1ccc2[nH]c(C(=O)Nc3ccc(F)cc3Br)cc2c1,0%,-29%,-12%,-3%,.,6%
COc1ccc(Cl)cc1S(=O)(=O)N(C)CC(=O)N1CCOCC1,0%,-4%,2%,-4%,.,-2%
COc1cc(NC(=O)c2nnn(CC(=O)Nc3ccccc3)c2N)cc(OC)c1,.,.,5%,.,.,.
Cc1ccc(NC2=C(Cl)C(=O)c3ccccc3C2=O)cc1,?,-34%,-23%,-33%,.,5µM*
O=C(c1cc(-c2ccccc2)nc2ccccc12)N1CCN(C2CCS(=O)(=O)C2)CC1 (stereo not drawn),1%,0%,27µM*,2%,.,1%
O=C(CCc1nnc(C2(c3ccc(Cl)cc3)CCC2)o1)N1CCCC1,?,?,17µM*,?,.,?
CN(C)c1ccc(NC(=O)c2ccc3nsnc3c2)cc1,2.6µM*,?,5.4µM*,3.2µM*,22µM*,13%
O=C(/C=C/c1cccs1)c1ccc(Br)cc1,8%,-4%,4.8µM*,5%,2%,15%
O=C(Cn1ncn2nc(-c3ccccc3)cc2c1=O)NCc1ccccn1,2%,1%,11µM*,11%,.,0%
Oc1ccc(Cl)cc1C=Nc1ccccc1Br,0%,0%,-14%,0%,-5%,4%
Cc1ccccc1-c1noc(-c2cc3ccccc3oc2=O)n1,.,.,1.9µM*,.,.,.
Cc1cc(/C=N/NC(=O)c2ccncc2)c(C)n1-c1cccc(C(F)(F)F)c1,4%,-2%,-2%,-5%,.,-1%
CCOc1ccc2c(c1)c(=O)c(S(=O)(=O)c1ccccc1)cn2CC(=O)Nc1ccccc1OC,.,.,2%,.,0%,.
COc1ccc(CNC(=O)CCc2c(C)c3cc4c(C)c(C)oc4cc3oc2=O)cc1,.,.,-7%,.,3%,.
CC(C)(C)NS(=O)(=O)c1ccc(NC(=O)CS(=O)(=O)Cc2ccccc2)cc1,-2%,-4%,4%,-2%,.,7%
CCc1ccc(OCc2cc(=O)n3c4c(sc3n2)CCCC4)cc1,.,.,?,.,-3%,.
CCN1CCN(c2cc(C)c3cc(NC(=O)/C=C/c4ccc(OCCC(C)C)cc4)ccc3n2)CC1,.,.,-1%,.,4%,.
CCCc1nc(SCC(=O)N2CCC(Cc3ccccc3)CC2)c2c(=O)n(C)c(=O)n(C)c2n1,-55%,1%,6%,-2%,-29%,3%
COC(=O)CSc1nc2cc(C)ccc2cc1C#N,?,1.6µM*,13µM*,1.4µM*,18µM*,.
CCN(CC)c1ccc(Nc2nc(-c3cccnc3)cs2)cc1,11%,2.8µM*,11µM*,3.2µM*,.,12%
SMILES,ELG1 genotoxic,NPC1 promoter act,FLuc modulator,Rab9 promoter act,SMN2 splice up,p53 reactivator
Cc1cccc(-n2c(=O)c3c(c4cc(C)ccc4n3C)n(CC(=O)NCCC3=CCCCC3)c2=O)c1,.,.,-1%,.,.,.
COc1cccc(NC(=O)CC(=O)c2ccccc2)c1,?,3.5µM*,17µM*,2.8µM*,.,?
CCc1noc(C)c1C(=O)Nc1nc2c(C)cc(C)cc2s1,22%,-12%,11µM*,-4%,.,6%
CCc1noc(C)c1C(=O)Nc1nc(-c2ccc(NC(C)=O)cc2)cs1,-30%,-2%,-10%,-7%,.,-5%
O=C(Nc1ccccc1C(F)(F)F)c1cc(-c2ccc3c(c2)OCCO3)on1,.,.,0.38µM*,.,.,.
CC(C)(C)c1csc(NC(=O)c2ccc(Cl)s2)n1,4%,?,6.7µM*,?,-17%,-2%
CC1CN(C(=O)C(C)OC(=O)c2ccc3ncsc3c2)CC(C)O1 (stereo not drawn),2%,-2%,-1%,0%,.,2%
CNc1ccc(Br)cc(C(=O)/C=C/c2cccc(OC)c2)c1=O,-2%,10%,?,-1%,-113%,6%
C/C=C\C=C/C(=O)Nc1cccc(C2=NOC3(C2)C[C@@H](C(N)=O)N(C(=O)COc2ccc(Cl)cc2)C3)c1 (stereo partly drawn),-3%,-2%,15µM*,-3%,.,-2%
COc1ccc(Cn2cccc(NC(=O)Nc3ccc(F)cc3)c2=O)cc1,-7%,-7%,?,-13%,.,-2%
OCc1cn(-c2ccccc2)nc1-c1ccc2c(c1)OCCO2,5%,?,21µM*,?,-26%,?
CCOc1ccc(S(=O)(=O)NCCC(=O)N2CC=C(c3ccccc3)CC2)cc1,-2%,1%,-1%,-7%,.,-2%
O=C(Cc1cccs1)Nc1nc(-c2ccccc2)cs1,10%,13%,15µM*,1%,-31%,?
CCOC(=O)c1c(S(=O)(=O)N2CCCC(C(=O)Nc3cccc(CC)c3)C2)c(C)n(CC)c1C (stereo not drawn),.,.,-13%,.,.,.
Cc1ccc(NC(=O)C2CC(=O)N(Cc3ccccc3)C2)nc1 (stereo not drawn),7%,0%,1%,-8%,.,4%
O=C(Nc1cccc2ccccc12)c1ccc(OC(=S)N2CCOCC2)cc1,-5%,0%,11µM*,2%,24%,?
NS(=O)(=O)c1ccc(N=Nc2ccc(O)c(C(=O)O)c2)cc1,.,.,.,.,-2%[9.22 µM],.
CCC1CCCCN1CCCNC(=O)c1ccc2c(c1)sc1nc(-c3ccc(F)cc3)cn12 (stereo not drawn),.,.,-6%,.,.,.
CCn1nnc(NC(=O)Cc2ccc(Cl)cc2)n1,1%,-1%,6%,-9%,.,-3%
O=C(CCCN1C(=O)/C(=C/c2cccs2)SC1=S)NNC(=O)c1ccncc1,1%,-6%,4%,0%,11%,0%
CCCC(=O)N1CCN(c2nc3ccc(F)cc3s2)CC1,.,.,11µM*,.,.,.
COc1cccc(CNC(=O)c2ccc3c(c2)sc2nc(-c4ccccc4)cn23)c1OC,.,.,-2%,.,.,.
O=c1c(Cl)c(Nc2cccc(Cl)c2)cnn1-c1nc2ccccc2s1,?,?,4.8µM*,?,10µM*,?

# Screening data as filed in PubChem.
